Assay [1] in a line: P-glycoprotein substrates identified in KB-8-5-11 adenocarcinoma cell line, qHTS therapeutic library screen (AID 1346987). Further: nearly all actives have a fitted effect of over 65% in size. Further: potency means the concentration at half of the fitted maximal effect. In outline: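 Compounds are pinned in dose-response onto KB-8-5-11 cells (500 cells/well, colchicine-free medium) and left 72 h at 37 degree C. CellTiter-Glo luminescence then yields AC50 values.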
Assay [2] can be described thus: NS1 protein of Zika virus - qHTS assay to identify small molecule inhibitors in human HEK 293 cells (AID 1347053). Further: series mostly up to about 46 µM; nearly all actives have a fitted effect of over 55% in size. In outline: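 Read-out is a two-antibody TR-FRET for ZIKV NS1, normalized between uninfected cells and infected cells. Compound added 1 h before MR766 infection at MOI 0.5; human HEK 293 cells incubated 24 h, 37 C.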
For orientation: Quantitative high-throughput screening tests each substance at several concentrations.

Assay [3] is described as follows: qHTS of pediatric cancer cell lines to identify multiple opportunities for drug repurposing: Primary screen for SJ-GBM2 cells (AID 1347091). Further: potency means the concentration at half of the fitted maximal effect. In outline:
(§1)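 Cell viability, CellTiter-Glo luminescence; 500-1,000 cells/well, 8- or 11-point titration, 48 h compound exposure at 37 degrees C, 5% CO2. Controls: DMSO neutral, bortezomib 2.3 µM final as positive.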

Assay [4] in a line: qHTS of pediatric cancer cell lines to identify multiple opportunities for drug repurposing: Primary screen for A673 cells (AID 1347092). Further: nearly all actives have a fitted effect of over 45% in size. Further: potency means the concentration at half of the fitted maximal effect. In outline: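 A673 cells (500-1,000 cells/well in growth media) were pre-incubated 5 h at 37 degrees C, then exposed to compounds for 48 h. Viability was read as CellTiter-Glo luminescence; concentration-response curves came directly from the primary screen.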

A short description of assay [5]: qHTS of pediatric cancer cell lines to identify multiple opportunities for drug repurposing: Primary screen for SK-N-MC cells (AID 1347093). Further: potency means the concentration at half of the fitted maximal effect. In outline:
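Metabolically active cells were quantified by ATP-dependent luminescence (CellTiter-Glo, 15 min at room temperature) following 48 h treatment. Cells had been plated at 500-1,000 per well and settled for 5 h beforehand.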

The nature of assay [6]: qHTS of pediatric cancer cell lines to identify multiple opportunities for drug repurposing: Primary screen for Saos-2 cells (AID 1347097). Further: nearly all actives have a fitted effect of over 40% in size. Further: potency means the concentration at half of the fitted maximal effect. In outline:
(§2)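 Viability was measured as metabolically active cells after 48 hours of treatment, read by CellTiter-Glo luminescence. Compounds were tested at multiple final concentrations, giving concentration-response curves.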

Assay [7] is described as follows: qHTS of pediatric cancer cell lines to identify multiple opportunities for drug repurposing: Primary screen for TC32 cells (AID 1347089). Further: nearly all actives have a fitted effect of over 60% in size. Further: potency means the concentration at half of the fitted maximal effect. In outline: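 Luminescent CellTiter-Glo read-out of metabolically active TC32 cells after 48 h compound exposure. Primary: MIPE 11-point, 0.78 nM–46 µM; NPC 8-point, 0.59 nM–46 µM. Confirmatory: 11-point dilutions.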
Assay [8] is described as follows: qHTS of pediatric cancer cell lines to identify multiple opportunities for drug repurposing: Primary screen for NB1643 cells (AID 1347099). Further: nearly all actives have a fitted effect of over 50% in size. Further: potency means the concentration at half of the fitted maximal effect. In outline: as §2
Assay [9] in a line: qHTS of pediatric cancer cell lines to identify multiple opportunities for drug repurposing: Primary screen for DAOY cells (AID 1347090). Further: nearly all actives have a fitted effect of over 55% in size. Further: potency means the concentration at half of the fitted maximal effect. In outline:
as §1

Assay [10] is described as follows: qHTS of pediatric cancer cell lines to identify multiple opportunities for drug repurposing: Primary screen for BT-37 cells (AID 1347094). Further: potency means the concentration at half of the fitted maximal effect. In outline:
as §2

The nature of assay [11]: qHTS of pediatric cancer cell lines to identify multiple opportunities for drug repurposing: Primary screen for NB-EBc1 cells (AID 1347095). Further: potency means the concentration at half of the fitted maximal effect. In outline: as §2
The nature of assay [12]: qHTS of pediatric cancer cell lines to identify multiple opportunities for drug repurposing: Primary screen for U-2 OS cells (AID 1347096). Further: nearly all actives have a fitted effect of over 50% in size. In outline: (§3)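 Cells (500-1,000/well) rested 5 h, then received compounds for 48 h; metabolically active cells were measured by CellTiter-Glo luminescence. Final concentrations spanned up to 46 µM (MIPE, 11-point) or 0.59 nM-46 µM (NPC, 8-point) in primary screens, 11-point in follow-ups.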

Assay [13] can be described thus: qHTS of pediatric cancer cell lines to identify multiple opportunities for drug repurposing: Primary screen for SK-N-SH cells (AID 1347098). Further: nearly all actives have a fitted effect of over 65% in size. Further: potency means the concentration at half of the fitted maximal effect. In outline: as §3
In assay [14] the target is Atrial natriuretic peptide receptor 2 (Homo sapiens) (UniProt P20594). The assay is described as follows: Natriuretic polypeptide receptor (hNpr2) antagonism - Pilot subtype selectivity assay (AID 1347050; calls by dose curve). In outline:
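Antagonist mode: compounds (LOPAC1280, seven 1:5 dilutions) added 30 min before 1 nM hNppC stimulation of hNpr2-HEK293 cGMP-sensor cells; luminescence read before and 20 min after agonist at ambient temperature.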

Assay [15] has as its target Tyrosine-protein phosphatase non-receptor type substrate 1 (Homo sapiens) + Leukocyte surface antigen CD47 (Homo sapiens) (UniProt P78324+Q08722). The assay is described as follows: CD47-SIRPalpha protein protein interaction - Alpha assay qHTS validation (AID 1347059).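 Further: bead proximity luminescence from CD47 binding SIRPalpha after compound preincubation with SIRPalpha.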 In outline:
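AlphaScreen signal between CD47-His (12.5 nM) and biotin-SIRPalpha (25 nM) soluble extracellular domains, bead-captured via Ni-NTA and streptavidin. Compounds, in 7-point titrations, met SIRPalpha 30 min before CD47; PBS pH 7.4 with 0.05% IGEPAL.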

Assay [16] has as its target Parathyroid hormone/parathyroid hormone-related peptide receptor (Homo sapiens) (UniProt Q03431). The assay is described as follows: qHTS for PTHR1 Agonists: Optimization Screen against the NCGC LOPAC library (AID 1347079).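 Further: GloSensor cAMP luminescence in HEK-293 GP2 cells expressing human PTHR1 with IBMX.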 In outline:
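HEK-293 GP2 cells, PTHR1 + GloSensor cAMP; 3000 cells/well, o/n. Luciferin + IBMX 0.5mM each (stock), 1 hr 37C. Cpd titration, 1 hr 37C. Lum after 15 min RT. Ctrl M-PTH(1-15) top 10uM.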

Structures are written as SMILES. Results filed as inconclusive are left out. The source made the active and inactive calls. Unless noted, the call rests on the fitted dose curve; in most records, active means well fitted curve in the direction sought with a large enough effect; inconclusive means small, poorly fitted or top-dose-only effect, or another doubt; inactive means no such curve, though single readings can be large; an effect the other way counts as inactive or inconclusive.

Parathyroid hormone/parathyroid hormone-related peptide receptor (Homo sapiens), sequence (Q03431 whole entry, looked up): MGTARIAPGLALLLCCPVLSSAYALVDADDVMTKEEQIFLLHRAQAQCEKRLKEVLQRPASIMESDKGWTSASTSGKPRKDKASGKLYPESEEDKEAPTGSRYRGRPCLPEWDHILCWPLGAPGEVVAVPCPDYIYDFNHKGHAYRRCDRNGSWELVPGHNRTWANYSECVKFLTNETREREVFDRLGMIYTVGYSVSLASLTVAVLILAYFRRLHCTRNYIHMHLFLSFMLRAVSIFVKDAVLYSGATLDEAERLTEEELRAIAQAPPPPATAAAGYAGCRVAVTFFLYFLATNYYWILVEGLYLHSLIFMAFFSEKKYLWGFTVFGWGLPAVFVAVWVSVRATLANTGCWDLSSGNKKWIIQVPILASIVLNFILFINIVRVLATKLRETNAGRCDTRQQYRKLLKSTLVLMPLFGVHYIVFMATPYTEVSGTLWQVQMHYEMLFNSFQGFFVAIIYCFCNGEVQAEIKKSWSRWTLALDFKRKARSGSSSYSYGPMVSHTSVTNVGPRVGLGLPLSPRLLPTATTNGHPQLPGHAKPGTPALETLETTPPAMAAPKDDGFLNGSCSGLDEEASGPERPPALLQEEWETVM
Tyrosine-protein phosphatase non-receptor type substrate 1 (Homo sapiens) + Leukocyte surface antigen CD47 (Homo sapiens), sequence (P78324 whole entry, looked up, the tested form may be a part): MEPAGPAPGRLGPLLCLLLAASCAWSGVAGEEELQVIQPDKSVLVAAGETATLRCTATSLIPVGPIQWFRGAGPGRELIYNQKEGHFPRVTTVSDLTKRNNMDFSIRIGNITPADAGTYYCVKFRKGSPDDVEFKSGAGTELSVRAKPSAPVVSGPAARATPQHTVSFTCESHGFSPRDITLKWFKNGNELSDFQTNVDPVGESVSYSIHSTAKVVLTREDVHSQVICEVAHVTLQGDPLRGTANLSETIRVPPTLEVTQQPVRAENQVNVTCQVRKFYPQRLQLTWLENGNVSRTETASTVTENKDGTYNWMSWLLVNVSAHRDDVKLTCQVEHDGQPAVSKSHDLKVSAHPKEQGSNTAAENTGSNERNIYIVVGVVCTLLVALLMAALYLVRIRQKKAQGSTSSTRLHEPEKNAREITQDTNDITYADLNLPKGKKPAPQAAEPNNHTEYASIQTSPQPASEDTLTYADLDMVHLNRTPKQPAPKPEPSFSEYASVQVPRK
Tyrosine-protein phosphatase non-receptor type substrate 1 (Homo sapiens) + Leukocyte surface antigen CD47 (Homo sapiens), sequence (Q08722 whole entry, looked up, the tested form may be a part): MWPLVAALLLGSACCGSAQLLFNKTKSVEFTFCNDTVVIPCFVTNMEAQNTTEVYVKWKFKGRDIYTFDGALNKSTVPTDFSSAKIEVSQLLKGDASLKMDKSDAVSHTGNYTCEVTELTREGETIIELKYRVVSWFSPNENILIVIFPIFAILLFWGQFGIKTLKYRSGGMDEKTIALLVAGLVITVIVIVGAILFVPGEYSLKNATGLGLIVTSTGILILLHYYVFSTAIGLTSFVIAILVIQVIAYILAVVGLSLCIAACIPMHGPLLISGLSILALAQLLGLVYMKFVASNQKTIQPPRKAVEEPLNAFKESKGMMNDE
Atrial natriuretic peptide receptor 2 (Homo sapiens), sequence (P20594 whole entry, looked up): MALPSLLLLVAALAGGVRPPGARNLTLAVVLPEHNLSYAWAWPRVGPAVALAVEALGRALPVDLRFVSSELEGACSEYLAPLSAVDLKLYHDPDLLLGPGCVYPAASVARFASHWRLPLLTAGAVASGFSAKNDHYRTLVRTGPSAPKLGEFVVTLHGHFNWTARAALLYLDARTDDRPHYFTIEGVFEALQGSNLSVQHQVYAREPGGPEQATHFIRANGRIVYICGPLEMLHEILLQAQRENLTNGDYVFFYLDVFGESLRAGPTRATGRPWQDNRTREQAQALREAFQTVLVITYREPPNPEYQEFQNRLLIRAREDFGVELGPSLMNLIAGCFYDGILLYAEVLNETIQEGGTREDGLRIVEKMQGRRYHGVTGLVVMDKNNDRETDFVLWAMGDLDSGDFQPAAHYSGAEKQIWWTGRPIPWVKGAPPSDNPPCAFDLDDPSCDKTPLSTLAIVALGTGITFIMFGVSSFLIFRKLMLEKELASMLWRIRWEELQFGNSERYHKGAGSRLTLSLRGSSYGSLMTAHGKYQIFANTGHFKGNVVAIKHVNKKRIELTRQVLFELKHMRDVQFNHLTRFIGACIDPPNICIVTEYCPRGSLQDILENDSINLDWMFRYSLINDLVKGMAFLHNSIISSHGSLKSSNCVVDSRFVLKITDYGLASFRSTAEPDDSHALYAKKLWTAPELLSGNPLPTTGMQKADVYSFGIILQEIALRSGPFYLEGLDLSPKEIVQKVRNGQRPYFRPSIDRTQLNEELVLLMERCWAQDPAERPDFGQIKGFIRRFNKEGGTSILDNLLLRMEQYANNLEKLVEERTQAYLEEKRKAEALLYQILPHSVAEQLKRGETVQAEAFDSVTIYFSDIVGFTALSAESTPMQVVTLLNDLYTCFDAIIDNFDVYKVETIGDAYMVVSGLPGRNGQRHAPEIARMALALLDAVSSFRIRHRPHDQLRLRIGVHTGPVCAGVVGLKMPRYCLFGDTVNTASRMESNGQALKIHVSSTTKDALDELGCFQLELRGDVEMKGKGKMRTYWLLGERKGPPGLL

Consider `Cc1ccc(F)c(NC(=O)Nc2ccc(-c3cccc4[nH]nc(N)c34)cc2)c1`, for which the Potency was 23.5 µM (active) in assay [1]; 23.5 µM (active) in assay [3]; 14.8 µM (active) in [4]; 20.9 µM (active) in assay [5]; 18.7 µM (active) in assay [6]. In addition, in [2], the Potency entry is “inactive”.

With `O=c1cc(CN2CCOCC2)occ1OCCCCCSc1ccnc2cc(C(F)(F)F)ccc12`, the Potency in [1] was 10.3 µM (active); in assay [3] it was 1.32 µM (active); in assay [5], 1.32 µM (active); in [6], 4.18 µM (active). Also, the Potency result in assay [7] and in assay [8] was “inactive” each time.

With `O=c1[nH]cnc2c1ncn2[C@H]1CC[C@@H](CO)O1`, the Potency result in [1], in assay [7], in [9], in assay [10], in [11] and in assay [12] was “inactive” each time. Further, the Potency result in assay [6] was “inactive”. In addition, the figures for the Potency in assay [4] and in assay [5] were 29.6 µM (active) and 9.35 µM (active), respectively.

For `CN1C[C@H]2c3ccccc3Oc3ccc(Cl)cc3[C@@H]2C1`, the Potency result in assay [1], in [7], in assay [9], in assay [3], in [4] and in [5] was “inactive” in each case. Moreover, the Potency entry in assay [10], in [11], in assay [12], in assay [6] and in [8] was “inactive” each time.

Take `COc1ccc2cc(-c3nc(-c4ccc(S(C)=O)cc4)[nH]c3-c3ccncc3)ccc2c1` (centres undefined): the Potency result in assay [1], in assay [7] and in assay [6] was “inactive” in each case. The Potency in assay [3] was 14.8 µM (active).

As for `CN1[C@@H]2CCC[C@@H]1CC(NC(=O)c1nn(C)c3ccccc13)C2` (some centres undefined), the Potency result in [1], in assay [7], in [9], in assay [3], in assay [4] and in [5] was “inactive” each time. Moreover, the Potency result in assay [10] and in assay [6] was “inactive” throughout.

As for `CC1(C)O[C@H]2C[C@@H]3[C@H]4CCC5=CC(=O)C=C[C@]5(C)[C@@]4(F)[C@@H](O)C[C@]3(C)[C@]2(C(=O)CO)O1`, the Potency entry in assay [1], in assay [7], in assay [9], in assay [12] and in [6] was “inactive” throughout. In addition, the Potency in assay [5] is 8.33 µM (active); in assay [10], 13.7 µM (active); in assay [11] it was 2.35 µM (active); in assay [8], 14.8 µM (active).

With `N#CC1(c2ccc(NC(=O)c3cccnc3NCc3ccncc3)cc2)CCCC1`, the Potency entry in assay [1], in assay [7], in [9], in assay [3], in assay [4] and in [5] was “inactive” throughout. Further, the Potency result in [11], in [12] and in assay [13] was “inactive” throughout.

As for `COc1cc(NC(=O)c2ccc(-c3ccc(Cl)cc3)o2)cc(OC)c1`, the Potency result in assay [1], in assay [7], in assay [11] and in [6] was “inactive” throughout. In addition, the Potency in assay [9] is 2.96 µM (active); in assay [4] it was 7.43 µM (active); in assay [5] it was 1.32 µM (active); in [13] it was 1.52 µM (active); in [8], 6.62 µM (active).

In the case of `Cc1ccn(-c2ccc(-c3ncco3)cc2)c(=O)c1-c1ccc2nc(N)ncc2c1`, the Potency entry in assay [1], in assay [2], in assay [11] and in assay [12] was “inactive” throughout. Moreover, the Potency in assay [5] was 3.32 µM (active).

On to `CN(C)C1CCN(C(=O)c2ccc(NC(=O)Nc3nc(N4CCOCC4)nc(N4CCOCC4)n3)cc2)CC1`, for which the Potency was 14.8 µM (active) in assay [1]; 0.0658 µM (active) in assay [7]; 0.105 µM (active) in assay [3]; 0.0118 µM (active) in [4]; 0.0166 µM (active) in assay [5]; 0.0273 µM (active) in assay [10]. For the same molecule, the Potency was 1.32 µM (active) in [11], 0.166 µM (active) in assay [6] and 0.372 µM (active) in assay [8].

As for `CC1CCC(C(=O)N(c2cc(C#CC(C)(C)C)sc2C(=O)O)C2CCC(O)CC2)CC1` (centres undefined), the Potency entry in assay [1], in assay [7], in assay [3], in assay [4] and in assay [13] was “inactive” in each case. The Potency in [8] is 20.9 µM (active).

On to `O=C(O)c1cc(O)c2c(c1)C(=O)c1cccc(O)c1C2=O`, for which the Potency entry in [1], in assay [7], in [3], in [4], in assay [10] and in assay [12] was “inactive” throughout. For the same molecule, the Potency result in assay [13] was “inactive”. Moreover, the values for the Potency in [5] and in assay [11] were 19.1 µM (active) and 38.2 µM (active), respectively.

Consider `Clc1ccc(C(c2ccc(Cl)cc2)n2cc[n+](CC(OCc3ccc(Cl)cc3Cl)c3ccc(Cl)cc3Cl)c2)cc1` (centres undefined), for which the result in [14], in assay [15] and in [16] was inactive. For the same molecule, the Potency result in assay [7] is “inactive”. Further, the Potency was 23.5 µM (active) in assay [9]; 23.5 µM (active) in assay [3]; 18.7 µM (active) in assay [4]; 7.43 µM (active) in assay [5]; 21.7 µM (active) in assay [10]; 23.5 µM (active) in assay [11]. In addition, the Potency in assay [6] was 11.8 µM (active); in [13] it was 24.1 µM (active); in assay [8], 23.5 µM (active).

Take `c1cc(-c2sc(-c3ccncc3)c(-c3ccncc3)c2-c2ccncc2)ccn1`: the Potency entry in assay [1], in [7], in [10], in assay [11] and in [12] was “inactive” throughout. The Potency in [5] was 20.9 µM (active).

In the case of `CC[C@]1(O)C[C@@H]2CN(CCc3c([nH]c4ccccc34)[C@@](C(=O)OC)(c3cc4c(cc3OC)N(C=O)[C@@H]3C45CCN4CC=C[C@](CC)([C@H]45)[C@@H](OC(C)=O)[C@]3(O)C(=O)OC)C2)C1` (some centres undefined), the Potency result in [1], in assay [7], in assay [10], in assay [12] and in [6] was “inactive” in each case. The Potency was 11.8 µM (active) in [4] and 20.9 µM (active) in [5].

With `N#C[C@H]1C[C@H]2C[C@@H]2N1C(=O)[C@@H](N)C12CC3CC(CC(O)(C3)C1)C2`, the Potency result in assay [2], in assay [7], in assay [9], in assay [3], in assay [10] and in [11] was “inactive” each time. The Potency result in assay [12] is “inactive”. In addition, the Potency in assay [13] was 24.1 µM (active).

With `N[C@H](CSC(c1ccccc1)(c1ccccc1)c1ccccc1)C(=O)O`, the Potency result in assay [1], in [7], in assay [13] and in [8] was “inactive” in each case. Moreover, the Potency in assay [5] was 14.8 µM (active); in assay [11], 11.8 µM (active); in assay [6], 9.35 µM (active).

With `CO[C@H]1C(=O)[C@]2(C)[C@@H](OC)C[C@H]3OC[C@@]3(OC(C)=O)[C@H]2[C@H](OC(=O)c2ccccc2)[C@]2(O)C[C@H](OC(=O)[C@H](O)[C@@H](NC(=O)OC(C)(C)C)c3ccccc3)C(C)=C1C2(C)C`, the Potency in [1] was 0.001 µM (active); in assay [7], 1.47 µM (active); in [4] it was 0.001 µM (active); in assay [5] it was 29.6 µM (active); in assay [6], 0.001 µM (active). The Potency result in [12], in assay [13] and in assay [8] was “inactive” each time.

Values taken from PubChem BioAssay (NCATS).
